# Among all 69,000 compounds or so, about 1,000 (1.4%) showed an effect of 50% or more. The entries come from a sample that favours strong results as a whole.
# Tested on: Leishmania donovani
# Assay: Leishmania intramacrophage assay
# Assay type: functional, organism-based
# Design: scale not given: in the data most compounds retested in dose-response had high values
structure (smiles),measurement,setting,value
O=C(c1cc(C2CCCCN2C(=O)C2CCC2)n[nH]1)N1CCOCC1 (stereo not drawn),Percent Effect,"30.3 µM, […]",-8.909%
NC(=O)c1ccc(NC(=O)c2ccncc2Cl)cn1,Percent Effect,"30.3 µM, […]",4.641%
NC(=O)c1ccc(NC(=O)c2ccncc2F)cn1,Percent Effect,"30.3 µM, […]",52.29%
CCc1cnccc1C(=O)Nc1ccc(C(N)=O)nc1,Percent Effect,"30.3 µM, […]",-9.48%
COCC(=O)N1CCCCC1c1nc(C)c2c(n1)N(C1CC1)C(=O)CC2 (stereo not drawn),Percent Effect,"30.3 µM, […]",6.342%
c1csc(-c2cc(CN3CCN(c4nccs4)CC3)no2)c1,Percent Effect,"30.3 µM, […]",21.99%
Cc1cc(=O)c(C(=O)N2CCN(C)c3ccccc3C2)c[nH]1,Percent Effect,"30.3 µM, […]",-29.42%
Cc1cc(=O)[nH]cc1C(=O)N1Cc2ccccc2N(C)CC1C (stereo not drawn),Percent Effect,"30.3 µM, […]",-24.09%
Cc1cc(=O)[nH]cc1C(=O)N1CCN(C)c2ccccc2C1,Percent Effect,"30.3 µM, […]",57.95%
COCc1nnc(NC(=O)CN2C(=O)c3ccccc3NC2C(C)C)s1 (stereo not drawn),Percent Effect,"30.3 µM, […]",33.02%
NC(=O)CCCNC(=O)Cc1cccc(I)c1,Percent Effect,"30.3 µM, […]",7.14%
O=C(NC1CC1)NC(c1ccc(F)cc1)C1CC1 (stereo not drawn),Percent Effect,"30.3 µM, […]",4.479%
N#Cc1cccc(N2CCCC3(CN(C(=O)c4ccc[nH]4)CCO3)C2)c1 (stereo not drawn),Percent Effect,"30.3 µM, […]",1.97%
CCC1=N[C@@]2(CC[C@@H]3CN(Cc4ccccc4C)C[C@@H]32)C(=O)N1.O=C(O)C(F)(F)F,Percent Effect,"30.3 µM, […]",9.963%
CCC1=N[C@@]2(CC[C@@H]3CN(Cc4ccccc4C)C[C@@H]32)C(=O)N1C.O=C(O)C(F)(F)F,Percent Effect,"30.3 µM, […]",57.66%
CCC1=N[C@@]2(CC[C@@H]3CN(Cc4ccc(C)cc4)C[C@@H]32)C(=O)N1C.O=C(O)C(F)(F)F,Percent Effect,"30.3 µM, […]",15.86%
CCc1ccc(C2COCCN2C(=O)Nc2ccc(C(N)=O)c(Cl)c2)o1 (stereo not drawn),Percent Effect,"30.3 µM, […]",-7.006%
CC1=C(C(=O)N2CCCC(Cn3cc(CO)nn3)C2)OCCO1 (stereo not drawn),Percent Effect,"30.3 µM, […]",-4.102%
Cc1ccccc1-n1cnc(Cl)c1CO,Percent Effect,"30.3 µM, […]",0.1894%
NS(=O)(=O)c1cccnc1NCc1ccco1,Percent Effect,"30.3 µM, […]",37.64%
NS(=O)(=O)c1cccnc1Nc1c(Cl)cccc1Cl,Percent Effect,"30.3 µM, […]",68.36%
NS(=O)(=O)c1cccnc1Nc1cccc(Cl)c1Cl,Percent Effect,"30.3 µM, […]",7.348%
CC1Cc2ccccc2N1C(=O)Cn1nc(-c2cccs2)ccc1=O (stereo not drawn),Percent Effect,"30.3 µM, […]",31.43%
O=C1CC(c2ccc(C(=O)O)cc2)c2ncn(-c3ccccc3F)c2N1 (stereo not drawn),Percent Effect,"30.3 µM, […]",26.03%
CC(=O)Nc1nc(C(=O)NCc2ccc(N3CCCCCC3)nc2)cs1,Percent Effect,"30 µM, 30.03 µM",27.71%
CC(=O)Nc1nc(C(=O)NCc2ccc(N3CCCC3)nc2)cs1,Percent Effect,30 µM,7.198%
CC(=O)Nc1nc(C(=O)Nc2ccc(N3CCCCC3)nc2)cs1,Percent Effect,"30 µM, 30.03 µM",56.06%
Cc1cn2c(n1)CCC(NC(=O)CCC(F)(F)F)C2 (stereo not drawn),Percent Effect,"30 µM, 30.03 µM",-20.9%
COCCc1noc(CN2CCN(c3ccc(OC)cc3)C(=O)C2C)n1 (stereo not drawn),Percent Effect,"30.3 µM, […]",6.497%
COc1ccc(N2CCN(Cc3nc(CSC)no3)CC2=O)cc1,Percent Effect,"30.3 µM, […]",62.54%
COc1cc(CN2CCN(c3cccc(OC)c3)C(=O)C2)cc(OC)c1,Percent Effect,"30 µM, 30.03 µM",-0.5901%
CCc1ccc(CN2CCN(c3cccc(OC)c3)C(=O)C2)nc1,Percent Effect,"30.3 µM, […]",11.49%
CCc1nnc(CN2CCN(c3cccc(OC)c3)C(=O)C2)o1,Percent Effect,"30.3 µM, […]",85%
COc1ccc(N2CCN(Cc3nc(CSC)no3)C(C)C2=O)cc1 (stereo not drawn),Percent Effect,"30.3 µM, […]",-39.19%
O=C(Nc1ccccc1F)C1=NN(c2ccccc2)C(=O)CN1,Percent Effect,30 µM,-15.12%
Cc1cc(NCCc2c(C)n[nH]c2C)nc(-c2cccnc2)n1,Percent Effect,"30.3 µM, […]",4.777%
Cn1ccnc1CN(Cc1ccccn1)Cc1ccccc1Cl.O=C(O)CC(O)(CC(=O)O)C(=O)O,Percent Effect,"30.3 µM, […]",10.71%
O=C(Nc1ccc(Cl)cn1)c1cncc(C2CCNCC2)n1,Percent Effect,"30.3 µM, […]",-16.97%
COc1ccccc1C(=O)N1CCN(CCc2scnc2C)CC1,Percent Effect,"30.3 µM, […]",5.837%
CCS(=O)(=O)NCC(=O)Nc1cc(CC(C)(C)C)n[nH]1,Percent Effect,"30.3 µM, […]",-13.95%
Cc1cnn(C2CN(CCOc3cccc(C#N)c3)C2)c1,Percent Effect,"30.3 µM, […]",0.4339%
COc1ccc(C2CCCN2c2ccnc(C)c2Cl)c(OC)c1 (stereo not drawn),Percent Effect,"30.3 µM, […]",54.95%
COc1ccc(C2CCCN2c2cnccn2)c(OC)c1 (stereo not drawn),Percent Effect,"30.3 µM, […]",20.05%
COc1ccc(C2CCCN2c2nnc(C)s2)c(OC)c1 (stereo not drawn),Percent Effect,"30.3 µM, […]",1.461%
CCOc1ccc(CNCCCn2ccnc2)cc1OC,Percent Effect,"30.3 µM, […]",3.86%
CCOc1ccc(CNCCCn2ccnc2)cc1Br,Percent Effect,"30 µM, 30.03 µM",80.37%
COc1ccc(C(=O)NCCCn2ccnc2)c(OC)n1,Percent Effect,"30 µM, 30.03 µM",10.91%
COc1cc(CNCCn2ccnc2)cc2c1OCO2.Cl,Percent Effect,"30.3 µM, […]",27.41%
CCOc1ccc(NC(=O)N2CCC(n3cncn3)CC2)cc1Cl,Percent Effect,"30.3 µM, […]",-3.205%
CCOc1cc(CNCCCn2ccnc2)cc(Cl)c1OCC,Percent Effect,"30.3 µM, […]",81.44%
CCOc1ccc(CNCCCn2ccnc2)cc1Cl.Cl.Cl,Percent Effect,"30.3 µM, […]",68.16%
CCOc1cc(CNCCCn2ccnc2)cc(Cl)c1OC,Percent Effect,"30.3 µM, […]",37.96%
COCCCn1ccc(NC(=O)NCCCn2ccnc2)n1,Percent Effect,"30.3 µM, […]",2.018%

# From ChEMBL document CHEMBL3988442, “University of Dundee, Small-Polar-MMV Screening Library” (2021)
